HepG2 viability: kills HepG2 cells in TGF-b inhibitor counter-screen; Potency, µM (doses to about 46.1 µM), inactives show at the highest dose activity change, negative = cytotoxicity, most hits filed as cytotoxic; HepG2 CAGA-GFP viability, ATP luminescence, 18 h; AID 588856; 410,000 tested, 0.76% active
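HepG2 CAGA-GFP cells (1000/well, DMEM with 1% FBS) received compound, then TGF-beta at 500 pg/mL final, and were incubated 18 hours at 37 degrees C. Viability was read by CellTiter-Glo luminescence. Media-only wells were set as complete cell-killing and DMSO as no toxicity.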
S2 tox: viability counter-screen for ATXN expression inhibitors. S2 cells (HEK-293 line with an ATXN2-luciferase reporter) viability, CellTiter-Fluor protease fluorescence, 24 h. Potency, µM (top dose mostly 56.7 µM), most hits filed as cytotoxic. 400,000 tested, 0.49% active. AID 651635; further: nearly all actives have a fitted effect of over 40% in size
Nrf2 inh: Nrf2 pathway inhibition | Potency, µM (doses to about 46 µM), for inactives: at the top dose activity change, negative = inhibition, actives largely listed as inhibitors | 360,000 tested, 2.1% active | A549 ARE-Fluc reporter, luciferase luminescence, 18-24 h; further: on the % scale 0 is the no-effect control and ±100 the full control effect; nearly all actives have a fitted effect of over 60% in size
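A549 ARE_Fluc cells, 5000/well, 5% FBS OPTI-MEM; compounds in dose-response, 18-24 h at 37 °C/5% CO2; CellTiter-Fluor viability read (Ex 405/Em 525), then BugLite luciferase luminescence = Nrf2 activity.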
A549 viability: kills or reduces viability of A549 cells in Nrf2 counter-screen; A549 ARE-Fluc cells, CellTiter-Fluor viability, 18-24 h; Potency, µM (series often up to 46 µM), without a hit: at the top dose activity change, negative = cytotoxicity, usual class: inhibitors; 390,000 tested, 0.16% active; AID 504648; further: on the % scale 0 is the no-effect control and ±100 the full control effect
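A549 ARE_Fluc cells in 5% FBS OPTI-MEM were exposed to compounds in concentration-response for 18-24 h at 37 deg C. Viability was read by CellTiter-Fluor fluorescence (Ex 405/Em 525) after 30 min, before the luciferase read.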
ATXN2 expr inh: reduces ATXN2 reporter expression in HEK-293 cells; HEK-293 ATXN2-luciferase reporter, luminescence, 24 h; Potency, µM (titrated, usually from 57 µM), for the others: at the highest dose activity change, negative = inhibition, hits mostly inhibitors; 360,000 tested, 0.72% active; AID 1745845; further: on the % scale 0 is the no-effect control and ±100 the full control effect; nearly all actives have a fitted effect of over 55% in size
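ATXN2-luciferase reporter cells (luciferase flanked by upstream and downstream ATXN2 gene portions) were treated 24 h at 37 °C with compounds at up to 57 uM. SteadyGlo luminescence gave expression; GF-AFC fluorescence gave viability.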
TGFb SMAD3 inh: TGF-b pathway inhibition; HepG2 CAGA-GFP TGF-b/SMAD3 reporter, GFP fluorescence, 18 h; TGF-beta stimulated, 500 pg/mL final; Potency, µM (titrated, usually from 46.1 µM), inactives show top-dose activity, negative = inhibition, actives largely listed as inhibitors; 410,000 tested, 1.2% active; AID 588855; further: on the % scale 0 is the no-effect control and ±100 the full control effect; nearly all actives have a fitted effect of over 65% in size
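First, reporter cells (HEPG2 CAGA-GFP) rested 2 h at 37 degrees C. Next, compounds were pinned in and TGF-beta added to 500 pg/mL final. After 18 h, GFP was imaged per cell and summed per well.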
The depositor's hits bear a star; i = inactive; ? = inconclusive; . = not tested or not shown; ! = not confirmed by another sample. Sampled rows, rich in hits. Any-hit rate of the full collection: about 3.8%. The call rests on the fitted dose curve; in most records, active means well fitted curve in the direction sought with a large enough effect; inconclusive means small, poorly fitted or top-dose-only effect, or another doubt; inactive means no such curve, though single readings can be large; an effect the other way counts as inactive or inconclusive. Potency means the concentration at half of the fitted maximal effect.

SMILES	HepG2 viability	S2 tox	Nrf2 inh	A549 viability	ATXN2 expr inh	TGFb SMAD3 inh
Cc1ccc(S(=O)(=O)N2CCOCC2)cc1C(=O)Nc1ccc(N2CCCCCC2)cc1	-19%	i	21µM*	-20%	9%	?
Cc1cccc(NC(=S)N=Nc2c(O)n(CN3CCOCC3)c3ccccc23)c1C	-53%	.	?	?	.	2.2µM*
O=C(CN(Cc1ccc(Cl)cc1)S(=O)(=O)c1ccccc1)NCC1CCCO1 (centres undefined)	-10%	i	-7%	3%	-4%	1%
COc1cccc(-c2cc(C(=O)Nc3ccc(Br)c(C)c3)[nH]n2)c1	-5%	.	19%	2%	.	-7%
CCC(=O)N1CCc2cc(Br)cc(S(=O)(=O)N3CCC(C(=O)Nc4ccccc4CC)CC3)c21	6%	i	-19%	10%	-1%	-5%
CC(C)c1ccccc1NC(=O)COC(=O)CCN1C(=O)/C(=C\C=C\c2ccccc2)SC1=S	4%	?	10µM*	?	?	-2%
CCc1c(C)nc2cc(-c3ccc(OC)c(OC)c3)nn2c1N1CCCC1	-93%	?	-25%	-20%	?	22µM*
Cc1ccc(C(CC(=O)NCc2ccco2)c2ccc(OC(C)C)cc2)cc1 (centres undefined)	-18%	i	7.3µM*	?	-21%	-13%
Cc1cc2cc(CCNS(=O)(=O)c3ccc(Br)cc3)c(=O)[nH]c2cc1C	-10%	i	-10%	-11%	?	-25%
C/C(=N\Nc1ccccn1)c1ccc(N2CCOCC2)cc1	-30%	i	37%	-7%	44%	-18%
CCOC(=O)C(CC)(CC)/C(C)=N/NC(=O)CC#N	-6%	i	4%	-1%	-2%	6%
CC(C)(C)OC(=O)N1CCC(c2nnc(SCc3ccccc3F)o2)CC1	-24%	i	21µM*	?	-16%	-1%
CCOC(=O)C1CCN(c2ncnc3c2cnn3-c2ccc(Cl)cc2)CC1	-4%	i	2.9µM*	0%	?	-2%
C/C=C(/C)C(=O)OC(C)(C)[C@@H]1Cc2c(ccc3ccc(=O)oc23)O1	2%	i	?	0%	-17%	?
O=C(c1ccccc1)c1ccc2nc(-c3ccc(NC(=O)c4ccccc4F)cc3)[nH]c2c1	-45%	?	10µM*	?	-30%	?
CSc1ccccc1CNc1nc(NCC2CC2)nc2ccsc12	11µM*	14µM*	.	.	?	16µM*
O=C(CSc1ccc(-c2cccnc2)nn1)Nc1ccc(Br)cc1	-22%	i	7.3µM*	-14%	-24%	-22%
Cc1cc(=O)oc2c(C)c(OC(C)C(=O)NCC(O)c3ccccc3)ccc12 (centres undefined)	-2%	i	-28%	9%	0%	-2%
Cc1ccc(S(=O)(=O)N2[C@@H](c3ccc(Br)cc3)C(C(=O)O)=CC[C@H]2c2ccc(Cl)cc2)cc1	-29%	i	?	-8%	1%	?
Cc1ccc(Cn2c(SCc3ccc(C(=O)N4CCCCCC4)cc3)nc3ccncc32)cc1	-40%	?	15µM*	-14%	?	10µM*
O=S(=O)(Nc1cccc(F)c1)c1ccc2[nH]c3c(c2c1)CCCCC3	-101%	28µM*	?	-2%	0%	?
Cc1ccc(-n2nnc(-c3nsc(NC(=O)c4ccc(C)c(C)c4)n3)c2C)cc1	-12%	i	?	9%	-10%	-7%
O=C1CC(C(=O)N2CCCC(c3nc(-c4ccncc4)ncc3-c3ccccc3)C2)C2(CCCCC2)O1 (centres undefined)	.	i	.	.	.	.
O=C1N/C(=N\N=C\c2ccc3ncccc3c2)SC1Cc1ccc(SC(F)F)cc1 (centres undefined)	-17%	i	?	-23%	14%	48%
O=C(Nc1ccccc1Cl)N1CCN(c2ccc3nnc(-c4ccc(F)cc4)n3n2)CC1	4%	i	?	-9%	-23%	?
SMILES	HepG2 viability	S2 tox	Nrf2 inh	A549 viability	ATXN2 expr inh	TGFb SMAD3 inh
Cc1cccc(N2CCN(C(=O)c3cnn(-c4cccc(Cl)c4C)c3C3CCNCC3)CC2)c1C	-94%	.	?	-14%	.	18µM*
CCCCCCC[n+]1ccc(/C=C/c2c(C)[nH]c3ccccc23)cc1	-111%	.	.	.	.	388%
Cc1ccc(CNS(=O)(=O)c2ccc3[nH]c4c(c3c2)CCCC4)cc1	-18%	i	-19%	3%	6%	?
C(=N\Nc1nc2ccccc2[nH]1)/c1ccc2ncccc2c1	-74%	i	21µM*	-7%	?	?
COc1ccc(CCNC(=O)CSc2nc3scc(-c4ccccc4)c3c(=O)[nH]2)cc1	-34%	i	?	-4%	-16%	13µM*
CCOC(=O)C1=C(C)N=c2s/c(=C\c3cccc(OCC(=O)O)c3)c(=O)n2C1c1ccccc1OC (centres undefined)	4%	i	2%	-19%	3%	8%
COc1cc(C)ccc1OCCCn1c(-c2ccc(Cl)cc2)nc2ccccc2c1=O	7%	i	14%	8%	8%	-4%
CCc1cc(=O)oc2cc3occ(-c4ccc(OC)c(F)c4)c3cc12	-44%	.	-26%	?	?	-52%
CCOc1cc(/C=C2/C(=O)ON=C2C)ccc1OCc1ccccc1	-7%	?	-7%	-4%	-37%	-17%
COc1ccc(-c2cn3cccnc3n2)cc1NC(=O)c1cc(C)cc(C)c1	-32%	.	.	6%	.	.
Nc1ccc2nc(-c3ccc(Cl)cc3)[nH]c2c1	13µM*	.	?	-17%	?	?
Cc1cc(F)ccc1S(=O)(=O)Nc1ccc2c(c1)CCCN2C(=O)c1cccs1	-38%	.	.	-7%	?	16µM*
COc1cc(N2C(=O)C=CC2=O)c(OC)cc1Cl	-91%	20µM*	?	?	?	11µM*
C[C@@H](C[C@@H](O)[C@H](O)C(C)(C)O)[C@@H]1CC[C@]2(C)C3=CC[C@H]4C(C)(C)C(=O)CC[C@]4(C)[C@H]3CC[C@@]12C	11µM*	.	?	?	?	11µM*
CCN(CC)c1ccc(NC(=O)CN2C(=O)CSc3ncccc32)c(C)c1	-8%	i	10µM*	-4%	-20%	?
CCOc1ccc(Br)cc1S(=O)(=O)Nc1ccc(C(=O)OCC(=O)N(C)c2ccccc2)cc1	3%	i	4%	-2%	-1%	2%
COc1cc(OC)c(NC(=O)c2ccccc2F)cc1Cl	-12%	i	-3%	0%	.	1%

Screening data deposited in PubChem by National Center for Advancing Translational Sciences (NCATS).
